# About 83,000 compounds went through this panel and 20% of them were active in at least one assay; those are over-represented in the sample as a whole.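 The test compound was applied at a single concentration to cells in 96-well plates for 48 hours, and percent growth was recorded.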 Values without a mark were called inactive. Active and inactive are the calls of the source. How the source made its calls: active means growth percent below 10; inactive means the rest.
# System: HL-60(TB) leukemia
# Assay: NCI-60 one-dose screen, 48 h (100 = growth as untreated, 0 = no growth, -100 = all killed)
# Settings: 10 µM unless noted
row,Compound,growth
1,O=C(N/N=C/c1ccc(Cl)cc1)c1ccc(NC(=O)c2ccccn2)cc1,103%
2,CCCCCCCCCN(CCCCCCCCC)C(C)C(=O)c1ccc2cc(Br)c3ccccc3c2c1 (stereo not given),102%
3,COc1ccc(OC)c(/C=C/c2nnc(Nc3ccccc3)o2)c1,75.7%
4,CC(C)c1cccc(C#N)c1,112%
5,COc1ccc2c(c1OC)OCC(CN(C)C)C2=O (stereo not given),40.1%
6,N#CC1=C(N)Oc2c(ccc3cccnc23)C1c1ccccc1 (stereo not given),13.3%
7,OCCCc1n(Cc2ccc3ccccc3c2)c2ccccc2[n+]1Cc1ccc2ccccc2c1,-43.5% (active)
8,CCOC(=O)/C(C#N)=C\c1c[nH]c2ccccc12,104%
9,COc1ccccc1/C=C/C(=O)c1ccccc1,51.8%
10,Cc1ccc2nc3c(nc2c1)-c1cccc2cccc-3c12,93.5%
11,CCCCOc1c(N)cccc1C(=O)OCCN(CC)CC,64.3%
12,COc1ccccc1S(=O)(=O)Nc1ccc2c3c(cc(-c4ccoc4)nc13)C(=O)N2C,8.91% (active)
13,C/C=C(/C)C(=O)O[C@@H]1CC(C)(C)CC2C34OC(=O)[C@@]21CC[C@@]3(C)[C@]1(C)CCC2C(C)(C)C(=O)CC[C@]2(C)C1C[C@@H]4O (stereo not given in full),6.92% (active)
14,CC1(C)CC[C@]2(C(=O)Nc3ccccn3)CC[C@]3(C)C(=CC[C@@H]4[C@@]5(C)C/C(=C/c6cccnc6)C(=O)C(C)(C)[C@@H]5CC[C@]43C)[C@H]2C1,1.84% (active)
15,COc1ccc2nc3cc(Cl)ccc3c(NC(=O)CSc3ccc(Cl)cc3)c2c1,-50.7% (active)
16,C[C@]12C[C@@H](c3ccoc3)OC(=O)[C@@H]1CC[C@]1(C)[C@@H]2CC[C@@H](O)[C@]1(C)O,9.31% (active)
17,CC(C)N(CCOC(=O)Nc1ccccc1Cl)C(C)C,103%
18,COc1ccc(CSc2nnc(SCC(=O)Nc3ccc(Cl)cc3)s2)cc1,56.9%
19,C=C1CC[C@@H]2[C@](C)(COC(C)=O)[C@H](OC(C)=O)CC[C@@]2(C)[C@@H]1CC(Nc1ccc(S(=O)(=O)Nc2nc(C)cc(C)n2)cc1)C1=CCOC1=O (stereo not given in full),21.7%
20,N#Cc1ccc(N2Cc3cc(Cl)ccc3OC3=C2C(=O)N(Cc2ccccc2)C3=O)cc1,-48.2% (active)

row,Compound,growth
1,COc1cc(/C=N\Nc2ccccc2)ccc1OC(=O)c1ccccc1,-10.8% (active)
2,CCCCCCCCCCCCNCCCc1ccccc1,32.3%
3,O=C(CS(=O)c1oc(-c2cccs2)nc1S(=O)(=O)c1ccc(Br)cc1)c1ccccc1 (stereo not given),87.9%
4,Cc1ccc(C(CC(=O)O)c2c(C)[nH][nH]c2=O)cc1 (stereo not given),98.8%
5,Clc1ccc(-c2nnc(COc3ccccc3Cl)o2)cc1,120%
6,Clc1cccc(Cl)c1Cn1c(-c2cncs2)nc2ccccc21,56.6%
7,COc1cc(-c2cc(/C=C/C(=O)c3ccc(N)cc3)[nH]n2)cc(OC)c1OC,13.2%
8,O=S(=O)(NCCCNc1cc(-c2cn(-c3ccccc3)nc2-c2cccc(O)c2)ccn1)c1ccc(C(F)(F)F)cc1,25%
9,CC1=C(SCCC(=O)OC(C[Se]C2=C(C)C(=O)c3ccccc3C2=O)C(=O)NCCCCCC(=O)OCc2ccccc2)C(=O)c2ccccc2C1=O (stereo not given),-1.59% (active)
10,C=C1C(=O)C2CCN1CC2,97.4%
11,N#C/C(=C\c1ccc(C(F)(F)F)cc1)c1cc2ccccc2[nH]1,89.3%
12,COc1cc(C2NC(c3ccc(Cl)cc3)C(C)/C(=N/NC(N)=S)C2C)cc(OC)c1OC (stereo not given),79.9%
13,CCCCCCCCCCCCCCCC(=O)OCC1OC(n2cnc3c(=S)nc(N)[nH]c32)C(OC(=O)CCCCCCCCCCCCCCC)C1OC(=O)CCCCCCCCCCCCCCC (stereo not given),86%
14,CCCC(=O)Oc1ccc(/C(=C(/CC)Cc2ccccc2)c2ccc(OCCN3CCCC3)cc2)cc1,89.2%
15,CCOP(=O)(O)OP(=O)(O)OCC,94.1%
16,Cc1nc(N)nc(SCc2ccccc2)c1Br,53.2%
17,CC1(C)CCC(S(=O)(=O)c2ccc3c(c2)/C(=N\O)c2cc(S(=O)(=O)N4CCN(c5ccc(F)cc5O)CC4)ccc2-3)CC1,-70.7% (active)
18,CC(=O)O[C@H]1CC[C@]2(C)[C@H]3CC=C4[C@@H]5CC(C)(C)CC[C@]5(C(=O)NCCNCCNCCN)CC[C@@]4(C)[C@]3(C)CC[C@H]2C1(C)C,-42.8% (active)
19,COc1ccc(C2C3(C#N)C(N)=NC(=C(C#N)C#N)C23C#N)cc1OC (stereo not given),107%
20,COc1ccc(-c2[nH]ncc2-c2cc3c(c(OC)c2)OCC(=O)N3)cc1,11.3%
